Active and inactive are the calls of the source. The calls were made as follows: active = hit-call score of the fitted dose curve at least 0.9, where 1 is the maximum; inactive = score below 0.9. *1 amine or outer side, *2 acyl side, *3 side chain or, on linkers, in order; H or OH if unused. Where a SMILES comes first, the peptide text is derived from it. Bridges are numbered along the chain shown (N, C = ends). Roman numbers before positions name the chains, in order. [ ]: non-standard residue; d: D form. Actinocin(9to1) = Cc1c2oc3c(C)ccc(C(=O)[*:1])c3nc-2c(C(=O)[*:2])c(N)c1=O; NMeV = CN[C@H](C(=O)O)C(C)C; Sar = CNCC(=O)O
Each compound was assayed on SRY-box transcription factor 17 (SOX17) Protein Expression, Deisenroth Lab, SOX17 (gene 64321) (assay: CCTE_Deisenroth_DEVTOX-GLR_Endo_SOX17: CCTE's DevTox GLR-Endo Assay Evaluation of SRY-box transcription factor 17 (SOX17) Protein Expression, Deisenroth Lab (AID 2284413)).
Experimental: CCTE_Deisenroth_DEVTOX-GLR_Endo assay is a cell-based, multiplex-readout assay that uses RUES2-GLR, a human pluripotent cell line, with measurements taken at 48 hours after chemical dosing in a 384-well microplateCCTE_Deisenroth_DEVTOX-GLR_Endo_SOX17 is 1 of 4 assay components calculated from the CCTE_Deisenroth_DEVTOX-GLR_Endo assay and it measures the percentage of cells in an endoderm state. Using a type of inducible fluorescent protein reporter, gain-of-signal activity can be used to understand changes in gene expression with fluorescent microscopy. The percentage of SOX17+ cells are determined by calculating the number of SOX17+ cells divided by the cell count. To generalize the intended target to other relatable targets, this assay component is annotated to the transcription factor intended target family, where the subfamily is SRY-related HMG-box.Data from the assay component CCTE_Deisenroth_DEVTOX-GLR_Endo_SOX17 was analyzed as 1 assay endpoint. The endpoint is the percent change in SOX17+ cell population relative to the 0.2% DMSO control in the CCTE_Deisenroth_DEVTOX-GLR_Endo assay. This assay endpoint can be referred to as a primary readout since this assay has produced multiple assay endpoints where this one serves as a measure of endoderm differentiation.
All assay protocols are aligned to the DevTox GLR-Endo assay workflow. Cells are seeded into 384-well microplates for 24 hours prior to initiating differentiation in defined media for a total duration of 48 hours. A total of two chemical exposures are administered in 24-hour intervals during the 48-hour differentiation period. At the assay termination point, cells are fixed and stained with a fluorescent dye demarcating the nucleus. High-content imaging is used to acquire brightfield and fluorescent channel images across 5 fields per well. Cell identification and mean biomarker fluorescence intensities are calculated with image analysis software to determine the total cell counts for viability assessment and the biomarker expression frequency for each lineage-dependent assay. A typical experimental design tests a 10-point concentration series (1 nM - 200 uM) for 28 compounds in single technical replicate. Assay plate controls include non-differentiated pluripotent cells (baseline control), lineage-specific differentiated cells (differentiation control), and DMSO solvent exposed differentiated cells (solvent control). Experiments typically comprise a minimum of four experimental replicates (n=4).

Row | Structure (SMILES) | AC50
1 | Cc1nc(Nc2ncc(C(=O)Nc3c(C)cccc3Cl)s2)cc(N2CCN(CCO)CC2)n1 | 0.633 µM (active)
2 | O=c1[nH]c(=O)n([C@H]2C[C@H](O)[C@@H](CO)O2)cc1Br | 0.657 µM (active)
3 | CN1CCN2c3ccccc3Cc3ccccc3C2C1 (stereo not given) | 34.1 µM (active)
4 | Cc1c2oc3c(C)ccc(C(=O)N[C@@H]4C(=O)N[C@H](C(C)C)C(=O)N5CCC[C@H]5C(=O)N(C)CC(=O)N(C)[C@@H](C(C)C)C(=O)O[C@@H]4C)c3nc-2c(C(=O)N[C@@H]2C(=O)N[C@H](C(C)C)C(=O)N3CCC[C@H]3C(=O)N(C)CC(=O)N(C)[C@@H](C(C)C)C(=O)O[C@@H]2C)c(N)c1=O (I: T[dV]P[Sar][NMeV] / II: T[dV]P[Sar][NMeV]; ester I:1-I:C, II:1-II:C; linker I:N-II:N via Actinocin(9to1)) | 4.42e-05 µM (active)
5 | Cc1nc2sccn2c(=O)c1CCN1CCC(=C(c2ccc(F)cc2)c2ccc(F)cc2)CC1 | 11 µM (active)
6 | O=C(c1ccc(F)cc1)C1CCN(CCn2c(=O)[nH]c3ccccc3c2=O)CC1 | 37.9 µM (active)
7 | CC1=C(/C=C/C(C)=C/C=C/C(C)=C\C(=O)O)C(C)(C)CCC1 | 0.119 µM (active)
8 | O=C1Cc2cc(CCN3CCN(c4nsc5ccccc45)CC3)c(Cl)cc2N1 | 3.99 µM (active)
9 | COc1cc2ncnc(Nc3ccc(F)c(Cl)c3)c2cc1OCCCN1CCOCC1 | 5.78 µM (active)
10 | COc1cc2c(Nc3ccc(Br)cc3F)ncnc2cc1OCC1CCN(C)CC1 | 4.83 µM (active)
11 | CCCCCN=C(N)N/N=C/c1c[nH]c2ccc(OC)cc12 | 5.27 µM (active)
12 | Cc1ccc(NC(=O)c2ccc(CN3CCN(C)CC3)cc2)cc1Nc1nccc(-c2cccnc2)n1 | 14.2 µM (active)
13 | Nc1cccc2c1CN(C1CCC(=O)NC1=O)C2=O (stereo not given) | 0.293 µM (active)
14 | CNC(=O)c1cc(Oc2ccc(NC(=O)Nc3ccc(Cl)c(C(F)(F)F)c3)cc2)ccn1 | 0.604 µM (active)
15 | CCN(CC)CCNC(=O)c1c(C)[nH]c(/C=C2\C(=O)Nc3ccc(F)cc32)c1C | 0.616 µM (active)

Reference: PubChem BioAssay (EPA / NIEHS)
